Experimental findings from paper PMC12136788 are described below.

Residue numbers refer to the chain shown, from its start. In all, about 24,000 sequences were measured (“enrichment r”: median about 0.99, highest 2% from about 3.7 on). What follows is part of a selection rich in the highest values, with near analogues and random picks from the rest.

B1: chr6:36760027:36760028:-_ENSMUSG00000029838_ENSMUST00000101534|mus_hu|FALSE|FALSE (ssRNA)
RNA: GGGAGUUCUACAGUCCGACGAUCGUACCCGGCUCGCUGCAGCUCCUGCUUGGGCCGCUGCUGCUCUCCCCGCCUUCUGGACGGAUGACUCACUGGUCUCUUUCUUCCCCUCUCUCCACUUUGGAUUUUCCUCUGCUCUGGGGCCAACAGAGGAUUGAGCAUCA
B2: chr5:37680062:37680063:+_ENSMUSG00000029121_ENSMUST00000031004|mus_hu|mus_mus_mus_hu_False|8_38 (ssRNA)
RNA: GGGAGUUCUACAGUCCGACGAUCUUUGGGUGUAGCUGGUACCUCGUACACAGGACCGUCAUACAUGCCCCUGGAAACCCCUUGCAAUCCAAAAACCUUGCUUCUGAUUUUGACGCGCUGGUACAGGUGCUCUGGGAACGCCUUCAACAGAGGAUUGAGCAUCA
B3: chr18:54424204:54424205:+_ENSG00000091157_ENST00000357574|hu_mus|FALSE|FALSE (ssRNA)
RNA: GGGAGUUCUACAGUCCGACGAUCCCAGGCGUGGAGACAGGACAUGAAUAAUUUUGCGGUAUCCAUAGUAAGGUUGUAUUCUAGUAGGGUCAGUGGCUUGGACUUGCUGGCCCGGUACUCAGGGUCACUAUCCUCCCUGCUCUGCAACAGAGGAUUGAGCAUCA
B4: 95985174_95988629_161_5pUTR_ENSMUSG00000038486_ENSMUST00000035371|mouse|control|control (ssRNA)
RNA: GGGAGUUCUACAGUCCGACGAUCGGCUAAACUGAGGAUCCAAGAUAUUUCAGGGAGGGCUGCCUAUUUUUCUUCUGAGAGGCUCUGAAGACCUGAGCUUGGUUCCCCGGGUCAGGGAGUCCCCGGGUGAGGGAGGGGGUCCAGCAACAGAGGAUUGAGCAUCA
B5: chr8:35203877:35203878:-_ENSMUSG00000031513_ENSMUST00000033910|mus_hu|motif|central (ssRNA)
RNA: GGGAGUUCUACAGUCCGACGAUCGGAAGGGCACAUCCAAGCAUCAAAAACAUCAGUCCGAUUGCUCCUCCAAAGGACAAACGGAUCAAAGCUUUGAUGCCUGCCAUGGCGGUGACGUCGCUCCUGGCUCCACGACCCGAGGCGCAACAGAGGAUUGAGCAUCA
B6: chr7:54823571:54823572:-_ENSG00000132432_ENST00000352861|hu_mus|hu_hu_hu_mus_False|98_98 (ssRNA)
RNA: GGGAGUUCUACAGUCCGACGAUCUCCCAUGAUAGCAAAUCCUAUUGCUGUAGCCAUGGCAAUCUUCUGGAAUUCUUUUCUGUCGGGUUUGGUGCAUCUUUUAACCAGCCGAAUUGAGUCCUUUACAAACUGCCGGCUGGGCUCCAACAGAGGAUUGAGCAUCA
B7: 80410323_80421071_410_CDS_ENSMUSG00000027002_ENSMUST00000028386|mouse|control|control (ssRNA)
RNA: GGGAGUUCUACAGUCCGACGAUCCACAGCAGAUUCCAGGUUUUUGUCAAUAAGGUAGGAGGGUUUAGCCUUGGGGUCGCCACAUGCCUUCUUGAUGUUGUAGAGGCGCGUGAGCAUGCCGACGCCCCGGUCGUUGAGGAUGGUCAACAGAGGAUUGAGCAUCA
B8: chr7:149838072:149838073:-_ENSMUSG00000048583_ENSMUST00000000033|mus_mus|motif|central (ssRNA)
RNA: GGGAGUUCUACAGUCCGACGAUCGAUCACUGCUCCCGUUAUGUAGGGAAUGGGUACAAUUGAUUAUGAGCGCAUAAAAAGCGGAGGAGGGAUUAAAAAAAAAAGGAAAAAACCGGCCCCAGAAAUAAAAAGAGGGGAAUAGAUCAACAGAGGAUUGAGCAUCA
B9: chr2:25961539:25961540:-_ENSG00000143970_ENST00000336112|hu_mus|FALSE|FALSE (ssRNA)
RNA: GGGAGUUCUACAGUCCGACGAUCGAGUAAUGGAAAGCCUGCUCAUAACAAACCAUUUAACCCAAGAGCUCAUGAAACUUUAAGAGGAGGAAAGCAGCAUAGAGCAAUCAGAAUGGUAACUGAAGGGACCGUUCUAUGUAGGACCAACAGAGGAUUGAGCAUCA
B10: chr3:94910677:94910678:-_ENSMUSG00000028126_ENSMUST00000107236|mus_mus|motif|central (ssRNA)
RNA: GGGAGUUCUACAGUCCGACGAUCACUUGAGCCGGGCCCCGGGAGUCCCGCGUCUCGGAUAGAACAAACCUAAAGGAAAACCGGGGCACCUGAGGUGCCCCCAAAAGCGAAUGCCCCCCCUCCCUCACCUCCCCAGCCACUGCCCAACAGAGGAUUGAGCAUCA
B11: chr7:149838072:149838073:-_ENSMUSG00000048583_ENSMUST00000000033|mus_mus|FALSE|FALSE (ssRNA)
RNA: B8 RNA with G82U, G83A
B12: chr7:75932113:75932114:+_ENSG00000106211_ENST00000248553|hu_hu|hu_hu_hu_mus_False|8_88 (ssRNA)
RNA: GGGAGUUCUACAGUCCGACGAUCCUGCGACCACUCAUCGGGCAACCGGGGCAGCCCGAAAGCUUGAUCGAAGAGGCGGCUGUGUGCAGGGUACCAGUCCCGGAAUGGUUCCCAGCUCGGGCUCCGCAGCGAGAAGGAGGGCACCAACAGAGGAUUGAGCAUCA
B13: chr2:47388980:47388981:-_ENSG00000143933_ENST00000272298|hu_mus|hu_hu_hu_mus_True|8_68 (ssRNA)
RNA: GGGAGUUCUACAGUCCGACGAUCUUCAUCUGUUAACUUCUCGCCAAGGUUUGUCAUCACAUGGCGAAGUUCUGCAGCACUAAUAUAGCCAUUGCCAUCCUUAUCAAACACACGGAAUGCUUCUCUAAUUUCUUCUUCACUGUCCAACAGAGGAUUGAGCAUCA

The target of this test is T1, UNK ZnF1-3 (human, UniProt Q9C0B0 31-174).
T1 sequence: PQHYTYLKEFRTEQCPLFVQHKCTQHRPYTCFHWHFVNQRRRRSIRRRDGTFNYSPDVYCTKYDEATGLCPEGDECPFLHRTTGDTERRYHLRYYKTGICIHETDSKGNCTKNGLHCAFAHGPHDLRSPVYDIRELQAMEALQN
The experiment in a line: nsRBNS (natural sequence RNA bind-n-seq); RBNS binding buffer (assumed for nsRBNS): 25 mM Tris pH 7.5, 150 mM KCl, 3 mM MgCl2, 0.01% Triton X-100, 500 ug/ml BSA, 20 U/ml SUPERase-In, 4 C; UNK is unkempt and MSI1 is Musashi-1; names of the RNAs are library labels; protein concentration not given here; high values mean tight binding.
As to B1, the binding signal worked out at 0.683 enrichment R. In the case of B2, the binding signal is 0.747 enrichment R.

The molecule B3 registered a binding signal of 0.993 enrichment R. B4 came in with a binding signal of 1.92 enrichment R. The molecule B5 showed a binding signal of 0.394 enrichment R.

For the molecule B6, the binding signal is 0.647 enrichment R.

On to B7, for which the binding signal came out at 0.855 enrichment R. To B8 belongs 9.4 enrichment R; to B9, 3.45 enrichment R; to B10, 2 enrichment R. In the case of B11, the binding signal is 11 enrichment R. Under B12 stands 1.63 enrichment R; under B13, 0.795 enrichment R.
